Counter-ions that a name gives are not always drawn.

One experiment concerns Mel-DCC-11-R. Kind of experiment: cell viability relative to DMSO control (fraction of DMSO control); higher = less cytotoxic, active = 0.8 or less. The settings on record: 1 µM; 120 h; vemurafenib co-treatment 0 µM. A digest of the protocol:
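For 120 h, duplicate wells of 384-well plates held 1 µM of each of 315 approved anti-cancer drugs (TargetMol), spotted acoustically before cells were added in 40 µl per well. Immortalized NHEM-hTERT melanocytes were seeded at 2500/well, and patient-derived Mel-DCC-11 plus its resistant subline Mel-DCC-11-R at 1500/well. The subline was run both without and with 8 µM of its selecting drug, and ATPlite 1step luminescence was read. Viability was normalised to vehicle-treated wells and averaged over the two replicates.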
In the case of `CC(C)C[C@H](NC(=O)[C@H](Cc1ccccc1)NC(=O)c1cnccn1)B(O)O` [Bortezomib], the cell viability is 0.0464 (active).
Still for that read-out and setting: the figure for `CC(=O)c1c(C)c2cnc(Nc3ccc(N4CCNCC4)cn3)nc2n(C2CCCC2)c1=O.O=S(=O)(O)CCO` [Palbociclib Isethionate] is 1.6 (inactive); for `COc1ccc([C@@H]2CC(=O)c3c(O)cc(O)cc3O2)cc1O` [Hesperetin] it is 0.891 (inactive); for `C=C(c1ccc(C(=O)O)cc1)c1cc2c(cc1C)C(C)(C)CCC2(C)C` [Bexarotene] it is 1.07 (inactive).
The same measure, in the same setting: for `Nc1nc(Cl)nc2c1ncn2[C@H]1C[C@H](O)[C@@H](CO)O1` [Cladribine] the value was 0.977 (inactive); for `CC(=O)O[C@]1(C(C)=O)CC[C@H]2[C@@H]3CCC4=CC(=O)CCC4=C3[C@@H](c3ccc(N(C)C)cc3)C[C@@]21C` [Ulipristal acetate], 1.13 (inactive).

The experiment is the same for the next values; noted with them: 1 µM; 120 h; vemurafenib co-treatment 8 µM.
Turning to `C#CCC(Cc1cnc2nc(N)nc(N)c2n1)c1ccc(C(=O)N[C@@H](CCC(=O)O)C(=O)O)cc1` (stereo partly drawn) [Pralatrexate], the cell viability was 1.09 (inactive).
Same read-out and setting: the figure for `CC1(COc2ccc3c(c2)ncn3-c2ccc3cccc(N4CCC(N)CC4)c3n2)COC1` [Crenolanib] is 1.35 (inactive).
As for `CC(=O)O[C@H]1C(=O)[C@]2(C)[C@@H](O)C[C@H]3OC[C@@]3(OC(C)=O)[C@@H]2[C@@H](OC(=O)c2ccccc2)[C@]2(O)C[C@H](OC(=O)[C@H](O)[C@@H](NC(=O)c3ccccc3)c3ccccc3)C(C)=C1C2(C)C` [Paclitaxel], the cell viability is 0.526 (active).
The same measure, in the same setting: for `CC(O)(P(=O)([O-])O)P(=O)([O-])O.[Na+].[Na+]` [Sodium etidronate] the value was 0.91 (inactive).
The same measure, in the same setting: for `Nc1nc2[nH]nnc2c(=O)[nH]1` [8-Azaguanine] the value was 1.05 (inactive); for `N.N.O=C([O-])C[O-].[Pt+2]` [Nedaplatin], 1.18 (inactive); for `O=C(/C=C/c1cccc(S(=O)(=O)Nc2ccccc2)c1)NO` [Belinostat], 0.659 (active).
As for `CN(C)C/C=C/C(=O)Nc1cc2c(Nc3ccc(F)c(Cl)c3)ncnc2cc1O[C@H]1CCOC1` [Afatinib], the cell viability was 0.792 (active).
`C=C[C@H]1[C@@H](O[C@@H]2O[C@H](CO)[C@@H](O)[C@H](O)[C@H]2O)OC=C2C(=O)OCC[C@]21O` [Swertiamarin]: the cell viability is 1.2 (inactive).
In the case of `Cc1ccc(NC(=O)C2(c3ccc4c(c3)OC(F)(F)O4)CC2)nc1-c1cccc(C(=O)O)c1` [Lumacaftor], the cell viability was 1.04 (inactive).
In the case of `Nc1[nH]c(=O)ncc1F` [Fluorocytosine], the cell viability was 1.08 (inactive).
The same measure, in the same setting: the figure for `O=c1c(-c2ccc(O)cc2)coc2cc(O)cc(O)c12` [Genistein] is 1.02 (inactive); for `COc1ccc2cc1Oc1ccc(cc1)C[C@H]1c3cc(c(OC)cc3CCN1C)Oc1c(OC)c(OC)cc3c1[C@H](C2)N(C)CC3` [Tetrandrine] it is 1.05 (inactive); for `COc1ccc(/C=C\c2cc(OC)c(OC)c(OC)c2)cc1OP(=O)([O-])[O-].[Na+].[Na+]` [Fosbretabulin Disodium] it is 0.421 (active).
On the same count and under the same terms, the figure for `COC(=O)/C=C/C(=O)OC` [Dimethyl fumarate] is 1.13 (inactive); for `N#Cc1ccc(C(c2ccc(C#N)cc2)n2cncn2)cc1` [Letrozole] it is 1.06 (inactive); for `O=c1cc(O)c(Cl)c[nH]1` [Gimeracil] it is 1.13 (inactive).
Still for that read-out and setting: the figure for `COC(=O)[C@]12CCC(C)(C)C[C@H]1[C@H]1C(=O)C=C3[C@@]4(C)C=C(C#N)C(=O)C(C)(C)[C@@H]4CC[C@@]3(C)[C@]1(C)CC2` [Bardoxolone Methyl] is 0.578 (active).
For the molecule `Clc1ccc(C(c2ccccc2Cl)C(Cl)Cl)cc1` (stereo not drawn) [Mitotan], the cell viability was 0.82 (inactive).
Still for that read-out and setting: for `CCOc1cc2ncc(C#N)c(Nc3ccc(OCc4ccccn4)c(Cl)c3)c2cc1NC(=O)/C=C/CN(C)C` [Neratinib] the value was 0.643 (active); for `O=C1CCC(N2C(=O)c3ccccc3C2=O)C(=O)N1` (stereo not drawn) [Thalidomide], 0.589 (active).
On the same count and under the same terms, for `CN(C)CCOc1ccc(/C(=C(/CCCl)c2ccccc2)c2ccccc2)cc1` [Toremifene] the value was 1.26 (inactive).
On the same count and under the same terms, the figure for `CC(C)NCC(O)COc1cccc2ccccc12.Cl` (stereo not drawn) [Propranolol hydrochloride] is 1.06 (inactive).
Consider `O=c1cc[nH]c(=O)[nH]1` [Uracil], for which the cell viability is 1.01 (inactive).
Turning to `COc1ccc(C(Cl)=C(c2ccc(OC)cc2)c2ccc(OC)cc2)cc1` [Chlorotrianisene], the cell viability is 0.833 (inactive).
The same measure, in the same setting: for `CC(=O)O[C@]1(C(C)=O)CC[C@H]2[C@@H]3C=C(C)C4=CC(=O)CC[C@]4(C)[C@H]3CC[C@@]21C` [Megestrol acetate] the value was 1 (inactive).
`COc1c2occc2cc2ccc(=O)oc12` [8-Methoxypsoralen]: the cell viability was 1.19 (inactive).
On the same count and under the same terms, the figure for `CC/C(=C(\c1ccccc1)c1ccc(OCCN(C)C)cc1)c1ccccc1.O=C(O)CC(O)(CC(=O)O)C(=O)O` [Tamoxifen Z-isomer citrate] is 1.16 (inactive); for `CC1=C(CC(=O)O)c2cc(F)ccc2/C1=C\c1ccc(S(C)=O)cc1` (stereo not drawn) [Sulindac] it is 1.03 (inactive).
Turning to `Oc1ccc(/C=C/c2cc(O)cc(O)c2)cc1` [Resveratrol], the cell viability is 1.16 (inactive).
The same measure, in the same setting: for `COc1cc([C@@H]2c3cc4c(cc3[C@@H](O[C@@H]3O[C@@H]5CO[C@@H](C)O[C@H]5[C@H](O)[C@H]3O)C3COC(=O)C32)OCO4)cc(OC)c1O` (stereo partly drawn) [Etoposide] the value was 0.859 (inactive).
Same read-out and setting: the figure for `CC(C)C[C@H](NC(=O)[C@H](Cc1ccccc1)NC(=O)c1cnccn1)B(O)O` [Bortezomib] is 0.048 (active); for `CC(=O)c1c(C)c2cnc(Nc3ccc(N4CCNCC4)cn3)nc2n(C2CCCC2)c1=O.O=S(=O)(O)CCO` [Palbociclib Isethionate] it is 1.19 (inactive); for `COc1ccc([C@@H]2CC(=O)c3c(O)cc(O)cc3O2)cc1O` [Hesperetin] it is 1.05 (inactive).
The same measure, in the same setting: the figure for `C=C(c1ccc(C(=O)O)cc1)c1cc2c(cc1C)C(C)(C)CCC2(C)C` [Bexarotene] is 1.59 (inactive).
In the case of `Nc1nc(Cl)nc2c1ncn2[C@H]1C[C@H](O)[C@@H](CO)O1` [Cladribine], the cell viability is 0.722 (active).
The same measure, in the same setting: the figure for `CC(=O)O[C@]1(C(C)=O)CC[C@H]2[C@@H]3CCC4=CC(=O)CCC4=C3[C@@H](c3ccc(N(C)C)cc3)C[C@@]21C` [Ulipristal acetate] is 1.04 (inactive).

The values above are taken from the supplement of paper PMC12808144.
